# In article PMC7862700, “An all-to-all approach to the identification of sequence-specific readers for epigenetic DNA modifications on cytosine”:
# What was measured:
# Assay in all cases: DAPPL (digital affinity profiling via proximity ligation, sequencing); 10 mM Tris-HCl pH 7.5, 50 mM NaCl, 1 mM DTT, 4% glycerol, room temperature, 30 min; GST-TFs on glutathione beads, 16-mer random dsDNA library, 0.1% formaldehyde crosslink after washing; high values mean tight binding
# Settings in all cases: protein: recombinant; tags: N-terminal GST; dsDNA, one strand shown
# ERF = biological target: T1, ERF (Homo sapiens, UniProt P50548 1-548)
# T1 sequence: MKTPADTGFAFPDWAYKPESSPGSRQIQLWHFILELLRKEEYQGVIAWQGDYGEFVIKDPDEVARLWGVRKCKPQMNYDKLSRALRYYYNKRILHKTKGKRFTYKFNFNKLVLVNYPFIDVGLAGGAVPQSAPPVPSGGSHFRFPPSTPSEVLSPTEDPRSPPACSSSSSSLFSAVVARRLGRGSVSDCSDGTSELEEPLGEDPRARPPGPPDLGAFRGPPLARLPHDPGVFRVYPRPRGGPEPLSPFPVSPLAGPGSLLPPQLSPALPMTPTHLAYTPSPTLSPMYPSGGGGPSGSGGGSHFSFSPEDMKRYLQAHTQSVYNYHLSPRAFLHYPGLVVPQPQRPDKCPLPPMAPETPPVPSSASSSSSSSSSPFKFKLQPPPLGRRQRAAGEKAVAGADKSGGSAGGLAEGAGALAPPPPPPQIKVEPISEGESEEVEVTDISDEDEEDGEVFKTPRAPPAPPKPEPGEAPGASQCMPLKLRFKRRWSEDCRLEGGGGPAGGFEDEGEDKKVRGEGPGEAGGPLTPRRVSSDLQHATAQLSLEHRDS
# In short: (§1)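 Each value of binding signal is a hexamer's read frequency for a factor divided by the same hexamer's frequency in the tag-only sample. Barcoded, bead-captured GST fusions of human transcription factors made in yeast were pooled with that sample and incubated with 200 nmole of a random double-stranded 16-mer DNA library in Tris/NaCl/DTT/glycerol buffer at room temperature for 30 min. Washing, 0.1% formaldehyde crosslinking, proximity ligation, PCR and Illumina NextSeq500 sequencing followed.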
# ETV3L = biological target: T2, ETV3L (Homo sapiens, UniProt Q6ZN32 1-361)
# T2 sequence: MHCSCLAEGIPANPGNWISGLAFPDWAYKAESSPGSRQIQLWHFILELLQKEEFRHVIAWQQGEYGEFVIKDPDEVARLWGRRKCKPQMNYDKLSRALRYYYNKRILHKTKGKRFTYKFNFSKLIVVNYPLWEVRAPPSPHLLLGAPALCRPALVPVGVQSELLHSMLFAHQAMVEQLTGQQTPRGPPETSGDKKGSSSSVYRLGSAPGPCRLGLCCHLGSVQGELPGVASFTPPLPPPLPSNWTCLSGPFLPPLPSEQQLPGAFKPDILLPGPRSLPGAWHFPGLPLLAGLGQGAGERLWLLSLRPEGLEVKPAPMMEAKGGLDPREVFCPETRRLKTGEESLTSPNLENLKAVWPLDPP
# In short: as §1
# ETS2 = biological target: T3, ETS2 (Homo sapiens, UniProt P15036 1-469)
# T3 sequence: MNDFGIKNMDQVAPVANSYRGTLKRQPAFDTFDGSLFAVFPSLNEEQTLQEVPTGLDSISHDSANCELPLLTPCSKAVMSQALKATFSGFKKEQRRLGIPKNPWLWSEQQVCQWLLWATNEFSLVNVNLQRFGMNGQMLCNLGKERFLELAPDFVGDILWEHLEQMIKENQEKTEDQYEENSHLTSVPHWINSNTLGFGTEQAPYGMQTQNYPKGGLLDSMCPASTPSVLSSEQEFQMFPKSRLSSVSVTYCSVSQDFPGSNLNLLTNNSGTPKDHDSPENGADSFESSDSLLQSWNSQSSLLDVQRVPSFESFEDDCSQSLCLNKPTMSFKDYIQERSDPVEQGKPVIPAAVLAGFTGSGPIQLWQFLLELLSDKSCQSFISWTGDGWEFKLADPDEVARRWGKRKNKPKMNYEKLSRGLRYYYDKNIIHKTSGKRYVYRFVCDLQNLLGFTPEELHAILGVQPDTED
# In short: as §1
# SPDEF = biological target: T4, SPDEF (Homo sapiens, UniProt O95238 1-335)
# T4 sequence: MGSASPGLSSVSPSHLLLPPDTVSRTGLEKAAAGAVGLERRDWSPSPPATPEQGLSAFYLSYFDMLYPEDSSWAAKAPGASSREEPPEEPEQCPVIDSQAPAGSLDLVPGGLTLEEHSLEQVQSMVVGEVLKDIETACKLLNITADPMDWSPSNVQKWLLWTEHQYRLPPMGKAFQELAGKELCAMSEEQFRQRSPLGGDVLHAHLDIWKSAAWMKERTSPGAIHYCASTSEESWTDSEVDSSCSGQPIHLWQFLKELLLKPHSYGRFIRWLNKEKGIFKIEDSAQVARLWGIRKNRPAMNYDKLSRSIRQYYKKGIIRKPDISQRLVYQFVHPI
# In short: as §1
# ETV7 = biological target: T5, ETV7 (Homo sapiens, UniProt Q9Y603 1-341)
# T5 sequence: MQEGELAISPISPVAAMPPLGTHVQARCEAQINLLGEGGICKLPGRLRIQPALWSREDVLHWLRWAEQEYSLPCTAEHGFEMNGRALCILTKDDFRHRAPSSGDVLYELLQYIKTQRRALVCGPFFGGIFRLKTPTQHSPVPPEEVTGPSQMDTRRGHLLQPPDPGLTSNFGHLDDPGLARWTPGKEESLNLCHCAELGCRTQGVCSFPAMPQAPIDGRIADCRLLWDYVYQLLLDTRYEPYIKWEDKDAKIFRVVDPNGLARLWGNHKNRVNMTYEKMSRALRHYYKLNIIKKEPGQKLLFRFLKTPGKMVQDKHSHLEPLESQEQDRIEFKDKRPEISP
# In short: as §1
# ELF5 = biological target: T6, ELF5 (Homo sapiens, UniProt Q9UKW6-2 1-255)
# T6 sequence: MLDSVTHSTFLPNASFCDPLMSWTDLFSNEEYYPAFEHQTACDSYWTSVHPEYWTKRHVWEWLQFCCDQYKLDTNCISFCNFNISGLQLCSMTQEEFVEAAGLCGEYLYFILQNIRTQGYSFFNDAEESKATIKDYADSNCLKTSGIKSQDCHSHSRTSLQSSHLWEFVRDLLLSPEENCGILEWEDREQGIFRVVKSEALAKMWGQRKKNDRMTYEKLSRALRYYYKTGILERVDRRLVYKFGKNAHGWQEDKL
# In short: as §1
# ETV3 = biological target: T7, ETV3 (Homo sapiens, UniProt P41162-2 1-143)
# T7 sequence: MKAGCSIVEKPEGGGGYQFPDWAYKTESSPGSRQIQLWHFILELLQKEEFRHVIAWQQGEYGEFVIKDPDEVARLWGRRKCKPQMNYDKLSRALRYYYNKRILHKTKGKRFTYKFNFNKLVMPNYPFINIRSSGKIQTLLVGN
# In short: as §1
# ETV6 = ETV6 (Homo sapiens, UniProt P41212 1-452)
# ETV6, sequence (P41212 whole entry): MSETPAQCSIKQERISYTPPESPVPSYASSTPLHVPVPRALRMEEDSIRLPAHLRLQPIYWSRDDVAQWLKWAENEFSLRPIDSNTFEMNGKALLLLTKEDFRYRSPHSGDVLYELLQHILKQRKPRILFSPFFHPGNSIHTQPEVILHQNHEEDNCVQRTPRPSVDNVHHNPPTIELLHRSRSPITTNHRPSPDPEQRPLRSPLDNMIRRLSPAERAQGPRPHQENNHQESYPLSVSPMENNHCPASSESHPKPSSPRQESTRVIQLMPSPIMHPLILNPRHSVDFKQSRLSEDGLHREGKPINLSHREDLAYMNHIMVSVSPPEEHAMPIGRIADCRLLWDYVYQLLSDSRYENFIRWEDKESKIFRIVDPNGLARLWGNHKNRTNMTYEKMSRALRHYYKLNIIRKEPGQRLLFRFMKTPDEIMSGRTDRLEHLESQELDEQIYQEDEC
# In short: as §1
Sequence,binding signal (ERF),binding signal (ETV3L),binding signal (ETS2),binding signal (SPDEF),binding signal (ETV7),binding signal (ELF5),binding signal (ETV3),binding signal (ETV6)
GAAGTA,"1.79 fold enrichment (6-mer frequency, TF over GST control)","1.79 fold enrichment (6-mer frequency, TF over GST control)","2.08 fold enrichment (6-mer frequency, TF over GST control)","2.1 fold enrichment (6-mer frequency, TF over GST control)","2.08 fold enrichment (6-mer frequency, TF over GST control)","2.34 fold enrichment (6-mer frequency, TF over GST control)","2.11 fold enrichment (6-mer frequency, TF over GST control)","2.52 fold enrichment (6-mer frequency, TF over GST control)"
CTGATC,"1.52 fold enrichment (6-mer frequency, TF over GST control)","1.36 fold enrichment (6-mer frequency, TF over GST control)","1.42 fold enrichment (6-mer frequency, TF over GST control)","1.33 fold enrichment (6-mer frequency, TF over GST control)","1.35 fold enrichment (6-mer frequency, TF over GST control)","1.32 fold enrichment (6-mer frequency, TF over GST control)","1.36 fold enrichment (6-mer frequency, TF over GST control)","1.23 fold enrichment (6-mer frequency, TF over GST control)"
CTAAAT,"1.35 fold enrichment (6-mer frequency, TF over GST control)","1.43 fold enrichment (6-mer frequency, TF over GST control)","1.38 fold enrichment (6-mer frequency, TF over GST control)","1.31 fold enrichment (6-mer frequency, TF over GST control)","1.34 fold enrichment (6-mer frequency, TF over GST control)","1.25 fold enrichment (6-mer frequency, TF over GST control)","1.4 fold enrichment (6-mer frequency, TF over GST control)","1.3 fold enrichment (6-mer frequency, TF over GST control)"
CCCCGC,"1.11 fold enrichment (6-mer frequency, TF over GST control)","1.23 fold enrichment (6-mer frequency, TF over GST control)","1.14 fold enrichment (6-mer frequency, TF over GST control)","1.06 fold enrichment (6-mer frequency, TF over GST control)","1.19 fold enrichment (6-mer frequency, TF over GST control)","1.07 fold enrichment (6-mer frequency, TF over GST control)","1.14 fold enrichment (6-mer frequency, TF over GST control)","1.16 fold enrichment (6-mer frequency, TF over GST control)"
AAAAGG,"1.08 fold enrichment (6-mer frequency, TF over GST control)","1.1 fold enrichment (6-mer frequency, TF over GST control)","1.11 fold enrichment (6-mer frequency, TF over GST control)","1.07 fold enrichment (6-mer frequency, TF over GST control)","1.16 fold enrichment (6-mer frequency, TF over GST control)","1.21 fold enrichment (6-mer frequency, TF over GST control)","1.13 fold enrichment (6-mer frequency, TF over GST control)","1.19 fold enrichment (6-mer frequency, TF over GST control)"
CGACCG,"1.17 fold enrichment (6-mer frequency, TF over GST control)","1.28 fold enrichment (6-mer frequency, TF over GST control)","1.22 fold enrichment (6-mer frequency, TF over GST control)","1.22 fold enrichment (6-mer frequency, TF over GST control)","1.13 fold enrichment (6-mer frequency, TF over GST control)","1.12 fold enrichment (6-mer frequency, TF over GST control)","1.12 fold enrichment (6-mer frequency, TF over GST control)","1.18 fold enrichment (6-mer frequency, TF over GST control)"
ACTCAC,"1.25 fold enrichment (6-mer frequency, TF over GST control)","1.16 fold enrichment (6-mer frequency, TF over GST control)","1.28 fold enrichment (6-mer frequency, TF over GST control)","1.22 fold enrichment (6-mer frequency, TF over GST control)","1.2 fold enrichment (6-mer frequency, TF over GST control)","1.21 fold enrichment (6-mer frequency, TF over GST control)","1.15 fold enrichment (6-mer frequency, TF over GST control)","1.22 fold enrichment (6-mer frequency, TF over GST control)"
CTCGCT,"1.78 fold enrichment (6-mer frequency, TF over GST control)","1.87 fold enrichment (6-mer frequency, TF over GST control)","1.67 fold enrichment (6-mer frequency, TF over GST control)","1.62 fold enrichment (6-mer frequency, TF over GST control)","1.54 fold enrichment (6-mer frequency, TF over GST control)","1.55 fold enrichment (6-mer frequency, TF over GST control)","1.51 fold enrichment (6-mer frequency, TF over GST control)","1.64 fold enrichment (6-mer frequency, TF over GST control)"
TCCTCT,"1.68 fold enrichment (6-mer frequency, TF over GST control)","1.74 fold enrichment (6-mer frequency, TF over GST control)","1.67 fold enrichment (6-mer frequency, TF over GST control)","1.58 fold enrichment (6-mer frequency, TF over GST control)","1.67 fold enrichment (6-mer frequency, TF over GST control)","2.15 fold enrichment (6-mer frequency, TF over GST control)","1.63 fold enrichment (6-mer frequency, TF over GST control)","1.64 fold enrichment (6-mer frequency, TF over GST control)"
